# Most compounds without a hit are left out; they make up all but 21% or so of the library.
# CHX counter = counter-screen for Shiga toxin inhibitors: cycloheximide protein synthesis inhibition; 300,000 compounds, 12% hits; max response, %; cell reporter, cycloheximide protein synthesis inhibition counterscreen; in the data active = max response mostly above about 13%, no sharp cut-off; inactive = mostly below about 14%; note: read at 38.3 µM for the half of the compounds with a filed dose; 0% is about no effect
# NS1 function inh = inhibitors of influenza NS1 protein function | AID 2326 | 270,000 compounds, 0.4% hits | Potency, µM (doses to about 46.1 µM), for inactives: at the top dose activity, positive = more growth; calls by dose curve; note: potency is the fitted concentration of half-maximal effect; actives are rising curves; nearly all actives have a fitted effect of over 50% in size
#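 S. cerevisiae expressing influenza A NS1, grown in glucose, washed, then diluted 1:100 into pH 6.0 -URA galactose medium with 23 nl compound. Growth recovery read as OD600; NS1-free strain serves as control.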
# Shiga inhibitor = Shiga toxin inhibition. Vero cells, Shiga toxin protein synthesis inhibition reporter. inhibition, % at 38.7 µM. 290,000 compounds, 9.2% hits; in the data active = inhibition mostly above about 28%, no sharp cut-off; inactive = mostly below about 43%; note: 0% is about no effect
# Sm TGR inh = S. mansoni TGR enzyme inhibition; Q962Y6; purified TGR, DTNB reduction, TNB absorbance 405 nm; Potency, µM (doses to about 114 µM), for inactives: at the top dose activity change, negative = inhibition, actives largely listed as inhibitors; 360,000 compounds, 3% hits; AID 485364; note: potency is the fitted concentration of half-maximal effect; % is set by controls: 0 for no effect and ±100 for the full control effect; nearly all actives have a fitted effect of over 60% in size
#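 TGR 20 nM + NADPH 100 uM (dispensed conc.), cpd preinc 15 min RT; start with NADPH (500 uM addition) then DTNB (15 mM addition). Kinetic TNB absorbance, 405 nm filter. Four-parameter Hill fit across titration.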
# Pf growth 96h = inhibits malaria parasite growth, 96 h; P. falciparum luciferase reporter growth, 96 h; 320,000 compounds, 6.9% hits; Potency, µM (highest dose often 28.7 µM), inactives show at the top dose activity change, negative = inhibition, most hits filed as inhibitors; note: potency is the fitted concentration of half-maximal effect; % is set by controls: 0 for no effect and ±100 for the full control effect
#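 Infected RBCs, 2% Hct / 0.05% parasitemia final; luciferase-reporter P. falciparum; cpd 96 h, 37 C, 5% CO2; luciferase detection reagent; luminescence.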
# Pf growth 48h = P. falciparum growth inhibition at 48 hours (one generation); Potency, µM (top dose mostly 28.7 µM), for inactives: top-dose activity change, negative = inhibition, actives largely listed as inhibitors; AID 504832; 310,000 compounds, 5.9% hits; P. falciparum luciferase growth in erythrocytes, 48 h; note: potency is the fitted concentration of half-maximal effect; % is set by controls: 0 for no effect and ±100 for the full control effect
#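 Luciferase-expressing parasites in RBCs, 2% Hct / 0.1% parasitemia final; RPMI 1640 + 0.5% Albumax; 37 C, 5% CO2, one generation; luminescence read-out, lower signal = inhibition.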
# * = called active by the depositor; ? = inconclusive; . = not tested or not shown; + = active, no number; ! = repeats disagree; [ ] = another dose, or the depositor's remark. Unless noted, calls come from the whole dose curve; as a rule, active = well fitted curve in the direction sought with a large enough effect; inconclusive = small, poorly fitted or top-dose-only effect, or another doubt; inactive = no such curve, though single readings can be large; an effect the other way counts as inactive or inconclusive.
SMILES,CHX counter,NS1 function inh,Shiga inhibitor,Sm TGR inh,Pf growth 96h,Pf growth 48h
O=C(COC(=O)c1ccc(Cl)nc1)Nc1nnc(-c2ccccc2)o1,.,.,.,-0.9%,?,-2.7%
CCNC(=S)Nc1cccc([N+](=O)[O-])c1,-3.1,-10.3%,-1.0,-31.2%,16.8%,46.7%
Cc1ccsc1/C=N/N1CCN(Cc2ccccc2)CC1,23.5*,.,37.8*,-2.0%,6.7%,49.6%
COC(=O)[C@@]12CCCCN1[C@H](c1ccc(-c3ccccc3)cc1)[C@@H]1C(=O)N(C)C(=O)[C@@H]12,.,.,.,-18.5%,?,?
Cc1nc(CN(C)C(=O)CC2C(=O)NCCN2Cc2ccc(-c3ccccc3)cc2)cs1 (centres undefined),18.2,-30.2%,25.6*,0.0%,-6.2%,-12.2%
CCC(=O)c1ccccc1OCCCN1C(=O)NC(C)(C)C1=O,-7.7,0.2%,-11.0,3.3%,.,18.8%
Cn1c(SCC(=O)N2CCN(c3ccccc3)CC2)nnc1-c1c[nH]c2ccccc12,-4.6,12.7%,-11.4,-1.7%,7.38µM*,.
Cc1ccc(C(=O)NC(O)C(Cl)Cl)cc1 (centres undefined),-4.6,10.2%,-5.8,-13.2%,5.7%,-3.1%
O=[N+]([O-])c1cc(Cl)ccc1Sc1cccc2cccnc12,-1.5,3.1%,-13.0,3.8%,10.1%,.
CC(C)(C)C(=O)NC(=S)Nc1ccc(Cl)c(C(=O)O)c1,7.2,.,25.7,-23.8%,-14.7%[5.75 µM],21.3%[5.75 µM]
CCSc1ccc([C@@H]2[C@@H]3C(=O)N(CC)C(=O)[C@@H]3[C@]3(C(=O)OC)CCCCN23)cc1OC,.,.,.,?,?,13.1µM*
O=C(NCCc1ccccc1)C(=O)Nc1cccc(Br)c1,.,.,.,2.0%,.,.
CCOc1ccc(CCNC(=O)Cc2ccc(NC(=O)C3=C(C)OCCS3)cc2)cc1,20.6,11.7%,47.1*,11.5%,-37.7%,23.7%
S=C(NCc1ccccc1)Nc1nccs1,11.4,-39.7%,14.5,3.16µM*,110.8%,?
CCOc1ccccc1NC(=O)CSc1nc2cc(OC)c(OC)cc2c2nc(CCn3c(C)nc4ccccc43)nn12,.,.,.,-5.0%,.,.
CC(C)[C@@]1(NC(=O)[C@@H]2C[C@@H]3c4cccc5[nH]cc(c45)C[C@H]3N(C)C2)O[C@@]2(O)[C@@H]3CCCN3C(=O)[C@H](Cc3ccccc3)N2C1=O,-1.8,-0.7%,-3.4,-13.8%,1.85µM*,1.85µM*
COC(=O)C1=C(c2ccc(OC(F)(F)F)cc2)C[C@@H]2CC[C@H]1N2C(=O)NCCc1ccccc1,.,.,.,15.4%,?,3.7µM*
COc1ccccc1CNC(=O)CCC1N=C2c3ccccc3N=C(SCC(=O)Nc3ccc(F)cc3)N2C1=O (centres undefined),.,.,.,-24.7%,.,.
CCN1CCN(c2ccc(NC(=O)c3cccc(OCc4ccccc4)c3)cc2)CC1,3.7,-8.4%,8.1,0.4%,-101.8%,.
O=C(NN=C(Cc1ccccc1)Cc1ccccc1)c1ccccc1F,37.5*,.,90.7*,-8.7%,22.8%,7.1%
CC(C)(C)n1c(O)c2ccc(C(=O)N=NC(=O)c3ccccc3)cc2c1O,26.8*,8.7%,32.6,3.4%,87.2%,-1.7%
CC(=O)N1CCC(=NNC(=O)c2cccs2)CC1,55.2*,8.3%,+,-1.7%,28.1%,31.9%
COc1ccc(CC2(C)OC(c3ccc([N+](=O)[O-])cc3)=NN2C(C)=O)cc1 (centres undefined),0.8,-33.1%,-9.4,5.0%,9.28µM*,9.28µM*
CN1CCN(C(=S)Nc2cc([N+](=O)[O-])ccc2Cl)CC1,11.3*,-18.4%,-1.8,-0.7%,9.9%,18.5%
COc1ccc(/C=C/C(=O)c2ccc(Cl)s2)cc1O,24.0*,-210.7%,59.8,-5.8%,14.4%,.
SMILES,CHX counter,NS1 function inh,Shiga inhibitor,Sm TGR inh,Pf growth 96h,Pf growth 48h
O=c1c2ccccc2nc2c3ccccc3c3nncn3n12,-4.3,-12.7%,-6.9,-2.5%,?,18.1%
COc1ccc(-n2c(C)cc(C)c(C(C)=O)c2=S)cc1,-2.9,-2.8%,-3.1,9.0%,11.7µM*,14.7µM*
Cc1cc(C(C)(C)C)ccc1OCC(=O)N/N=C\c1c(C)n(C)n(-c2ccccc2)c1=O,-3.9,8.1%,-7.0,-7.3%,-24.3%,17.7%
COc1ccc(C(=O)NCc2nnc(SCC(=O)N3CCCCC3)o2)cc1OC,2.8,-2.1%,25.1,0.8%,3.29µM*,.
O=C(NCCCCc1ccccc1)Nc1ccc(F)cc1,11.2,-77.6%,31.1*,-12.4%,?,?
COc1ccc(NC(=O)NNC(=O)CCc2ccc(O)c(O)c2)cc1OC,-2.7,-6.4%,-3.7,?,-9.2%,?
O=C(CNc1cccc(F)c1)N1CCc2ccccc2C1,61.9*,-34.0%,125.8*,13.9%,114.6%,.
O=C(NCC(=O)N1CCCC1)c1ccccc1F,20.5,4.4%,52.9*,-10.1%,89.1%,58.3%
CCOC(=O)c1sc(/N=C/c2c(C)[nH]n(-c3ccccc3)c2=O)c(C#N)c1C,-1.1,-3.2%,-19.5,2.3%,50.9%,.
CCN(CC(=O)Nc1ccc2c(c1)OCO2)Cc1nc2ccccc2c(=O)[nH]1,10.6,-5.0%,-12.5,-8.0%,?,?
COC(=O)c1c(NC(=O)COc2cccc(C(F)(F)F)c2)sc2c1CCCC2,.,.,.,15.5%,.,.
O=C(CCS(=O)(=O)c1ccc(Cl)cc1)Nc1nc(-c2cccnc2)cs1,-2.4,3.0%,10.3,-34.5%,28.7%,-15.2%
Cc1cc2[nH]c3ccccc3c2cn1,1.8,14.1%,19.9,0.0%,?,?
O=C(CCC1CCN(C(=O)Cc2c(F)cccc2F)CC1)NC1CC1,-2.2,-11.2%,10.6,-0.1%,2.3%,-10.2%
CCC(=O)c1ccc(OC)c(OC)c1,1.9,2.0%,-15.9,-23.5%,30.3%,-6.5%
CN(CCc1ccccn1)C(=O)Nc1ccc(F)cc1,-4.6,-12.0%,2.7,-0.2%,-10.9%,8.6%
CC(C)NC(=S)NN=C1c2ccccc2-c2ccccc21,-1.9,.,-6.4,-17.2%,?,-18.0%
CCCCc1cc(O)c(CCCC)c(O)c1,39.2*,-156.7%,39.5*,-4.6%,198.1%,?
Cc1cc(Cl)ccc1OCC(=O)Nc1nc(-c2cccnc2)cs1,1.1,8.9%,11.6,-1.4%,0.0%,?
Cc1ccc(NC(=O)NC2CCCCC2)cc1Cl,34.2*,-8.4%,59.5*,-3.3%,.,8.0%
COc1ccc(-c2cc(C(F)(F)F)n3nc(C(=O)Nc4cccc(Cl)c4Cl)cc3n2)cc1OC,.,.,.,-5.8%,.,.
CCc1ccccc1NC(=O)N1CCc2ccccc2C1,14.7,-12.8%,12.8,-8.6%,61.6%,-2.1%

# Assay outcomes deposited in PubChem by National Center for Advancing Translational Sciences (NCATS).
